Five compounds from PubChem BioAssay can be followed below.

Assay [1] relates to Hepatitis C virus NS3 helicase. Kind of assay: blockers of NS3h binding to ssDNA – biochemical, fluorescence polarization, LOPAC1280 library, primary screen (AID 687035; in the data active = inhibition above about 37%). As to conditions: Purified HCV NS3 helicase, Cy5-dT15 ssDNA binding fluorescence polarization; stronger effect = higher value; concentration not given here. In general terms: In fluorescence polarisation assays a small probe gives low polarisation when free and higher when bound to something large.

Assay [2] is described as follows: compounds altering Cy5-DNA-NS3h complex signal – biochemical, LOPAC1280, artefact control for HCV NS3 helicase inhibitor project (AID 687037). As to conditions: Cy5-DNA-NS3h complex fluorescence interference counterscreen. On the technique in general: The purpose of a counterscreen is to sort out artefacts and off-target activity.
Assay [3] can be described thus: Wnt pathway potentiators raising nuclear beta-catenin – imaging, WNT3A-conditioned medium, mouse C2C12, NPC library, primary screen (AID 1117326; in the data active = nuclear beta-catenin stimulation mostly above about 4.2%, no sharp cut-off; inactive = mostly below about 10%). Conditions: stronger effect = higher value.
Assay [4] in a line: stimulators of insulin release from INS-1E, primary screen, cell-based, 5 mM glucose, NPC library (AID 1117329;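 active = compound raises insulin release from rat beta cells at 5 mM glucose, no numeric limit stated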). As to conditions: rat INS-1E insulin secretion, at 10 µM, stronger effect = higher value.
Assay [5] in a line: growth inhibition of GSK3B-pretreated HCT116 cells – cell-based, CellTiter-Glo, 0.2 to 20 µM (AID 1117336;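 active = compounds lowering colon cancer cell viability after pretreatment blocking the GSK3B kinase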). As to conditions: HCT116 viability after GSK3B inhibitor, at 20 µM, stronger effect = higher value. (In ATP-based viability assays light output follows the ATP content of the culture.)
A short description of assay [6]: inhibition of endothelial tube formation, primary screen, imaging, VEGF stimulated, CD31 staining, tube area, NPC library (AID 1117340;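 active = compound that reduces growth-factor-driven endothelial tube area in a mixed cell culture, no cutoff stated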). Conditions: VEGF-stimulated ADSC/ECFC co-culture, at 10 µM, stronger effect = higher value.
A short description of assay [7]: GLP1 release stimulators, primary, NCI-H716, NPC library (AID 1117341;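 active = compound raises GLP1 secretion from the human gut endocrine cells, with no numeric limit stated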). Conditions: NCI-H716 cells, at 10 µM, stronger effect = higher value.
The nature of assay [8]: HCT116 colon cancer cell growth inhibition, primary screen, CellTiter-Glo luminescence, NPC library (AID 1117342;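 active = compounds that lower survival of HCT116 colon cancer cells in the luminescence readout, no numeric limit stated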). Conditions: at 20 µM (top of the series).
Assay [9] is described as follows: reduced SW480 viability measured with CellTiter-Glo, NPC library, primary (AID 1117343;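 active = compounds that lower viability of the colon cancer cells in the luminescence readout, with no numeric limit stated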). As to conditions: CellTiter-Glo luminescence; at 20 µM (top of the series).
The nature of assay [10]: NPC library primary testing for decreased DLD-1 cell viability via CellTiter-Glo (AID 1117346;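 active = compounds that lower survival of DLD-1 colon cancer cells in the luminescence readout, no cutoff given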). Conditions: DLD-1 viability, CellTiter-Glo luminescence; at 20 µM (top of the series).
For assay [11], the system named is Aerobactin synthetase IucA (Klebsiella pneumoniae, hypervirulent). Kind of assay: biochemical IucA inhibition screen of LOPAC library by absorbance (AID 1346212).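 Note: 100% = no compound wells and 0% = no enzyme wells.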 As to conditions: IucA enzyme assay, absorbance (OD) readout; stronger effect = lower value;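 tested at 8 µM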.
Assay [12] is described as follows: viability loss with induced miR-34 in A549 – imaging, A549 dox-inducible miR-34, nuclei and caspase counts, primary screen (AID 1347080;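 active = compounds whose cell count with miR-34 switched on is under 0.7 times the count with it off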). Conditions: A549 miR-34 inducible, Hoechst nuclei count, 48 h.
Assay [13] is described as follows: galactose survival enhancers in mitochondrial complex I cybrids – cell-based, galactose medium, ATP luminescence, primary screen (AID 1645843;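 active = z-score of at least 1.8 in each of two replicates, scored against plate mean and spread of sample wells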;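 note: positive z means more ATP and so rescue of galactose-driven cybrid death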). As to conditions: complex I mutant cybrid cells, 72 h, stronger effect = higher value.
The nature of assay [14]: compounds altering viability of human ES cells (AID 493140).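 Note: cells exposed to compounds for four days before counting.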 As to conditions: human embryonic stem cell survival screen; stronger effect = higher value.
Assay [15] in a line: P. berghei load reduction in hepatocytes – cell-based, HepG2, luciferase luminescence, HepG2 viability, primary screen (AID 624349; in the data active = parasite load remaining mostly below about 12%, no sharp cut-off; inactive = mostly above about 10%;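 note: 100% = mean of DMSO negative control wells on the same plate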). Conditions: P. berghei liver stage in HepG2, luciferase luminescence, concentration not given here; parasite load remaining: stronger effect = lower value; viability: measured here: HepG2 viability without parasites.
Assay [16] can be described thus: MELAS cybrid and Rieske KO viability enhancers – cell-based, MELAS cybrids, Rieske KO mouse fibroblasts, CellTiter-Glo, primary screen (AID 1508586;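 active = mean z-score across replicates of 1.96 or higher in either the MELAS or the Rieske mutant cell line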;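 note: z relative to plate mean and SD of compound and empty wells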). Conditions: low glucose.
The target of assay [17] is NAD(+) hydrolase SARM1 (Homo sapiens) (UniProt Q6SZW1). Kind of assay: blocking NAD cleavage by SARM1 SAM-TIR – cell lysate, NAD-Glo luminescence (AID 1508614;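 active = compound whose remaining NAD level is above about 45 nM, limit read from the data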;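 note: higher remaining NAD means stronger inhibition of SARM1 NADase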). As to conditions: SAM-TIR HEK293T lysate NADase, at 1 µM, stronger effect = higher value.
Assay [18] can be described thus: EMT-state selective cytotoxicity in co-culture – imaging, PC-3E GFP, TEM4-18 mCherry, primary screen (AID 1345086;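 active = compounds killing one labelled cell type while sparing the other, by normalised counts and ratio limits, not self-fluorescent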;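 note: cells exposed to compound for 72 h before imaging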;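 for red/green cell ratio (normalised): normalised mesenchymal count divided by normalised epithelial count so high means epithelial killing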). As to conditions: PC-3E GFP / TEM4-18 mCherry co-culture, imaging cell counts, at 1 µM.
Where [19] appears, read: measured here: relative caspase fold change +Dox/-Dox.
Setting [20] is: measured here: total cells with miR-34 induction, stronger effect = lower value.
Setting [21] is: measured here: total cells without miR-34 induction.
The mark [22] stands for this setting: MELAS cybrid survival, CellTiter-Glo 48 h, stronger effect = higher value.
Setting [23] is: Rieske KO mouse fibroblast survival, CellTiter-Glo 72 h.

Values joined by “and” are separate entries in the source; they are usually repeats but may differ in a detail not shown here. Equal entries are not always repeated. Active and inactive are the calls of the source. Unless noted, the rule behind the calls is not given here.

NAD(+) hydrolase SARM1 (Homo sapiens), sequence (Q6SZW1 whole entry, looked up): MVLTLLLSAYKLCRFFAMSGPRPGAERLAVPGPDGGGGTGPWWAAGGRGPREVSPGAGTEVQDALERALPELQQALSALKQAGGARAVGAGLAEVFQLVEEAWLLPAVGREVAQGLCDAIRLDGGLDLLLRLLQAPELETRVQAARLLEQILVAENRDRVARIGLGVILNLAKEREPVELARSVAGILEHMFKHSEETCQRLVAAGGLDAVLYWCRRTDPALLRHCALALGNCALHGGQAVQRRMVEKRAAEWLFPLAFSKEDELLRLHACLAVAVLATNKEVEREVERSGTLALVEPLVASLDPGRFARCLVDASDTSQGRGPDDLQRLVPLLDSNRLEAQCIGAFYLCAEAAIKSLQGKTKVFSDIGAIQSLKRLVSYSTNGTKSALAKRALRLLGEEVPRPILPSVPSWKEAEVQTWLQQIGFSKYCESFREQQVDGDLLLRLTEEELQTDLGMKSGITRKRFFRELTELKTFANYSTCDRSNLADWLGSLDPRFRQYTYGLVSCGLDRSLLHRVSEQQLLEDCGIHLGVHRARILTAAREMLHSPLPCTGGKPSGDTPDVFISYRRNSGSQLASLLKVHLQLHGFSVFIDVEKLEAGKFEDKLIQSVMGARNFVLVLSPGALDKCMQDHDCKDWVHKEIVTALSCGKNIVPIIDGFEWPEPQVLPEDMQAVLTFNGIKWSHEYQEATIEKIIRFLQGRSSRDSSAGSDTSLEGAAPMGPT

For the compound `CCCN1CCC[C@@H]2Cc3nc(N)ncc3C[C@H]21`, in assay [1], the inhibition is -1% (inactive). Besides, the fluorescence ratio (interference) in assay [2] is 1 (inactive). Also, the nuclear beta-catenin stimulation is 4.8% (inactive) in [3] (at 10 µM) and -0.2% in assay [3] (stimulation, at 2 µM). In addition, the insulin secretion stimulation in assay [4] is -0.2% (inactive). Also, the viability decrease in assay [5] is -24.3% (inactive). Moreover, the tube area decrease in assay [6] was -0.4% (inactive). In assay [7], the GLP1 secretion stimulation was -2.2% (inactive). Further, the inhibition of viability in assay [8] was -3.2% (inactive). The values for the viability decrease (inhibition) in assay [9] and in assay [10] were -4.6% (inactive) and -14.6% (inactive), respectively. In addition, the remaining activity in assay [11] is 118% (inactive). Besides, the fold change in assay [12] (stronger effect = lower value) is 0.958 (inactive); in assay [12] (setting [19]) it was 2.12. For the same compound, the cell count in assay [12] (setting [20]) was 9790; in assay [12] (setting [21]) it was 10200. Besides, the z-score in [13] is 0.925 (inactive).
For `Cc1nnc2n1-c1sc(CCC(=O)N3CCOCC3)cc1C(c1ccccc1Cl)=NC2`, the nuclear beta-catenin stimulation is 0.3% (inactive) in assay [3] (at 10 µM) and -0.9% in assay [3] (stimulation, at 2 µM). Moreover, the insulin secretion stimulation in [4] is 3.7% (inactive). In assay [5], the viability decrease was 11.7% (inactive). Also, the tube area decrease in assay [6] was 1.8% (inactive). In addition, the GLP1 secretion stimulation in assay [7] is 0.4% (inactive). In assay [8], the inhibition of viability was 13.6% (inactive). In addition, the viability decrease (inhibition) in assay [9] is -4.5% (inactive); in assay [10], -5.7% (inactive). For the same compound, the fold change in assay [12] (stronger effect = lower value) is 1.01 (inactive); in assay [12] (setting [19]), 0.912. Moreover, the cell count turned out to be 9280 in assay [12] (setting [20]) and 9210 in [12] (setting [21]). Also, in [13], the z-score was -0.365 (inactive).
As for `NCC1(CC(=O)O)CCCCC1`, in [14], the survival was 2.25 (inactive). The parasite load remaining in [15] was 131% (inactive) and 58.8% (inactive). For the same compound, the viability in assay [15] is 103% and 169%. Also, in assay [1], the inhibition was -6% (inactive). Also, in assay [2], the fluorescence ratio (interference) was 1 (inactive). The nuclear beta-catenin stimulation in assay [3] (at 10 µM) was 1% (inactive); in assay [3] (stimulation, at 2 µM), 2.1%. For the same compound, in [4], the insulin secretion stimulation was -1.1% (inactive). Moreover, the viability decrease in assay [5] is -8.75% (inactive). Moreover, the tube area decrease in assay [6] is 20.1% (inactive). For the same compound, in assay [7], the GLP1 secretion stimulation was -1.7% (inactive). The inhibition of viability in [8] is -3.4% (inactive). The viability decrease (inhibition) in assay [9] was -3.2% (inactive); in [10], -8.35% (inactive). Further, the remaining activity in [11] is 98.6% (inactive). For the same compound, the z-score in assay [16] (setting [22]) was 0.467 (inactive) and -0.335 (inactive); in [16] (setting [23]) it was -0.399 and 0.119; in assay [13], 0.26 (inactive) and 0.88 (inactive). In addition, the remaining NAD in assay [17] is 10 nM (inactive).
As to `N#CC(C#N)=Cc1ccc(O)c(O)c1`, in assay [14], the survival is 57.1 (inactive). In addition, in assay [1], the inhibition is 0% (inactive). For the same compound, the fluorescence ratio (interference) in assay [2] is 1 (inactive). Further, the nuclear beta-catenin stimulation in assay [3] (at 10 µM) is 3.9% (inactive); in assay [3] (stimulation, at 2 µM), 3.3%. The insulin secretion stimulation in [4] is 0.65% (inactive). In addition, the viability decrease in assay [5] is 86.7% (active). Moreover, the tube area decrease in assay [6] is 17.4% (inactive). Further, the GLP1 secretion stimulation in assay [7] was -2.9% (inactive). In addition, the inhibition of viability in assay [8] is 55.1% (active). Besides, the viability decrease (inhibition) in assay [9] was 62.8% (active); in assay [10], 48.5% (inactive). Also, the remaining activity in [11] was 120% (inactive). The fold change is 1.02 (inactive) and 0.942 (inactive) and 0.96 (inactive) in [12] (stronger effect = lower value); 1.77 and 0.329 and 1.5 in [12] (setting [19]). In addition, the cell count in assay [12] (setting [20]) was 8900 and 8210 and 9690; in [12] (setting [21]), 8760 and 8720 and 10100. The z-score in assay [16] (setting [22]) was -0.508 (inactive); in assay [16] (setting [23]), -0.257; in assay [13], -0.735 (inactive) and -0.66 (inactive).
On to `CC(C)c1c(CN(C)C(C)Cc2ccccc2)n(C)n(-c2ccccc2)c1=O` (configuration not stated), for which the survival in [14] was 1.08 (inactive). In addition, the parasite load remaining in assay [15] is 76.8% (inactive). For the same compound, the viability in [15] is 87.3%. For the same compound, the nuclear beta-catenin stimulation in [3] (at 10 µM) is 1.5% (inactive); in assay [3] (stimulation, at 2 µM) it was 5.4%. Moreover, the insulin secretion stimulation in assay [4] was 0% (inactive). Moreover, the viability decrease in [5] is -83% (inactive). For the same compound, the tube area decrease in [6] is 9.4% (inactive). In addition, the GLP1 secretion stimulation in assay [7] was 3.9% (inactive). The inhibition of viability in assay [8] was 50.3% (active). In addition, the values for the viability decrease (inhibition) in [9] and in [10] were 103% (active) and 73.2% (active), respectively. Besides, the red/green cell ratio (normalised) in assay [18] (actives lie on both sides) is 1.06 (inactive). Also, the results for the normalised cell number in [18] (measured here: epithelial PC-3E GFP cell survival) and in assay [18] (measured here: mesenchymal TEM4-18 mCherry cell survival) were 0.93 and 0.98, respectively. The fold change in assay [12] (stronger effect = lower value) is 0.889 (inactive); in [12] (setting [19]), 1.06. The cell count in assay [12] (setting [20]) was 8350; in assay [12] (setting [21]), 9380. The z-score was -1.05 (inactive) in assay [16] (setting [22]) and 0.158 in assay [16] (setting [23]). For the same compound, the remaining NAD in assay [17] was 10 nM (inactive).

The term inhibition denotes the drop in the measured response relative to a control, in per cent. A word on the remaining activity: it is the signal under treatment as a percentage of the control signal. What is called viability is a read-out of living cells in per cent, often relative to untreated cells.
